Data taken from PubChem BioAssay AID504834 (National Center for Advancing Translational Sciences (NCATS), 2011).
Among all 320,000 compounds or so, about 22,000 (6.9%) were called active. About 27% were inconclusive and are not listed. Shown is part of a subset that was picked to be rich in actives. Values without a mark were called inactive. Calls come from the whole dose curve; as a rule, active = well fitted inhibition curve with a large enough effect; inconclusive = small, poorly fitted or top-dose-only effect, or another doubt; inactive = no such curve, though single readings can be large or run the other way.

Assay: Primary qHTS for delayed death inhibitors of the malarial parasite plastid, 96 hour incubation
Conditions: P. falciparum luciferase reporter growth; series mostly up to 28.7 µM; activity change, negative = inhibition: at the top concentration
How it was run: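 P. falciparum expressing integrated firefly luciferase grown in erythrocytes (2% hematocrit, 0.05% parasitemia final) with compounds for 96 hours at 37 C, 5% CO2. Growth inhibition read as loss of luminescence after adding luciferase detection reagent.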
% is set by controls: 0 for no effect and ±100 for the full control effect; potency is the fitted concentration of half-maximal effect.

SMILES	activity change, negative = inhibition [%]	Potency
c1ccc(CSCCc2ccncc2)cc1	40.8	
O=C(NNC(=O)c1cc(-c2ccccc2Cl)nc2ccccc12)c1csc(N2CCOCC2)n1	-6.34	
COc1ccc(C2C(C(C)=O)=C(O)C(=O)N2Cc2cccnc2)cc1 (configuration not stated)	243	
Cc1cc(C(=O)N/N=C/c2ccccc2[N+](=O)[O-])c(C)o1	33.4	
Cc1ccc(C(=O)CSc2ccccc2C(=O)O)cc1	188	
CC(=O)NCC(=O)N1CCC(n2nccc2NC(=O)CCCc2ccccc2)CC1	21.2	
CC1CCN(S(=O)(=O)c2ccc(S(=O)(=O)NCc3ccco3)cc2)CC1	-27.6	
COc1ccccc1N1CCN(C(=O)CCS(=O)(=O)c2ccc3c(c2)NC(=O)C(C)S3)CC1 (configuration not stated)	102	
C=CCn1c(=NC(=O)c2cccs2)sc2cc(NC(C)=O)ccc21	110	
O=C(O)c1ccc(Cn2c(=S)[nH]c3cc(Cl)ccc3c2=O)cc1	20.1	
O=C(CN1CCN(S(=O)(=O)c2ccc(F)cc2)CC1)NC1CC1	-1.38	
COC(=O)C(C)n1cnc2c(nnn2-c2ccc(F)cc2)c1=O (configuration not stated)	39.5	
CC(C)C[C@H](NC(=O)C1CCC(CNC(=O)[C@@H]2CCCN2C(=O)OC(C)(C)C)CC1)C(=O)O (some centres not stated)	2.05	
COc1ccc(N2CCN(C3CCCCC3NS(=O)(=O)c3ccccc3)CC2)cc1 (configuration not stated)	19.5	
O=c1c2ccccc2c(-c2ccccc2)nn1Cc1ccccc1	-15.9	
O=C(Nc1c2c(nn1-c1ccccc1)CS(=O)(=O)C2)C1CCCC1	17.7	
Cc1sc2ncn(CC(=O)NCCCC(=O)NCc3ccc(F)cc3)c(=O)c2c1C	-22.9	
COc1ccc(/C=N/n2nnnc2N)cc1OC	0	
CC(=O)c1ccc(S(=O)(=O)Nc2ccc(C(=O)NCC(c3ccccc3)N(C)C)cc2)cc1 (configuration not stated)	-1.6	
Cc1ccc(S(=O)(=O)N(CC(=O)N2CCc3ccccc3C2)c2cccc(Cl)c2)cc1		8.28 µM (active)
CCCN1C(=O)C(Cc2nc3ccccc3c(=O)n2-c2ccccc2)c2cc(C)ccc21 (configuration not stated)		6.57 µM (active)
CC(=O)N(Cc1cc(=O)[nH]c2ccccc12)c1ccc(C)cc1C	-0.0262	
CC12C(=O)N(c3ccccc3)C(=O)C1C(c1ccccc1)N1CCCN12 (configuration not stated)	20.4	
COc1ccc(CC2(CO)CCN(Cc3cnn(C)c3)CC2)cc1	34.1	
c1ccc(-c2cc(N3CCCCC3)c3ccccc3n2)cc1		9.28 µM (active)
CC1CC(NC(=O)/C(C#N)=C/c2ccc[nH]2)CC(C)(C)C1 (configuration not stated)		3.29 µM (active)

SMILES	activity change, negative = inhibition [%]	Potency
CCCCNC(=O)CCn1c(=S)[nH]c2cc3c(cc2c1=O)OCO3	139	
CCn1cc(C(=O)OCC(=O)Nc2cccc(C)c2)c(=O)c2ccc(C)nc21	20.8	
Cc1ccc(NS(=O)(=O)c2ccc(N/N=C/c3ccccc3OCC(=O)O)c([N+](=O)[O-])c2)c(C)c1		9.28 µM (active)
CSc1ccc(-c2c(C#N)c(N)nc3c2c(C)nn3-c2ccccc2)cc1		2.08 µM (active)
Nc1nnc(SCC(=O)NC2CCCc3ccccc32)s1 (configuration not stated)	-8.49	
c1ccc(-c2nnc(N3CCOCC3)c3ccccc23)cc1	16.1	
COc1cc2ccccc2cc1C(=O)Nc1ccc(N2CCOCC2)cc1	73.9	
CC(C)(C)NC(=O)NCc1ccco1	24.3	
COc1ccc(C(=O)Nc2ccc3c(c2)OCO3)cc1OC	155	
CN(CC(=O)Nc1cccc(F)c1)C(=O)CC1CCCC1	30.9	
COc1ccc(N2CCN(C(=O)C3CCN(S(=O)(=O)c4ccc(C)cc4)CC3)CC2)cc1	6.26	
CC(=O)Nc1ccc(S(=O)(=O)N(C)c2nc3ccccc3nc2Cl)cc1	-3.33	
O=C(COC(=O)c1cc(=O)[nH]c2ccccc12)NCc1cccc(Cl)c1	-21.9	
CC(=O)Nc1ccc(NC(=S)NC(=O)/C=C/c2ccccc2)cc1	8.73	
CC(C)C[C@H](NC(=O)[C@@H]1O[C@H]1C(=O)O)C(=O)NCCCCN=C(N)N		3.29 µM (active)
O=C(c1cc(-c2ccco2)nc2ccccc12)N(Cc1nnc(-c2ccc(Cl)cc2)o1)C1CC1		2.08 µM (active)
CC1(C)O[C@@H]2[C@H](O1)[C@@H](COS(=O)(=O)O)O[C@H]2n1cnc2c(=O)[nH]cnc21	34.3	
CN(Cc1ccccc1)CC(O)COc1ccc(CNCc2cc3ccccc3s2)cc1 (configuration not stated)		4.15 µM (active)
OC(c1ccc(Cl)cc1)C(CN1CCOCC1)c1ccccc1 (configuration not stated)		2.08 µM (active)
Oc1ccc(/C=N/NC2=NCCCCC2)c(O)c1	27.9	
COc1ccc(C2CC(c3cccs3)=NN2C(=O)COC(=O)c2cc3ccccc3cc2O)cc1OC (configuration not stated)	0	
Cc1cccc(N2CCN(C(=O)C3CCN(S(=O)(=O)c4cnc[nH]4)CC3)CC2)c1C	-24.5	
O=S(=O)(/C=C/c1ccccc1)N1CCNCC1	-0.204	
COc1cccc(C(=O)NC(=O)Nc2nc(C)cc(C(F)(F)F)n2)c1	43.9	
COc1ccc(S(=O)(=O)NC(C)c2ccccc2)cc1C(=O)N1CCCCC1 (configuration not stated)	25.7	
CCOc1ccccc1Nc1ccc(C(=O)O)cc1[N+](=O)[O-]	-20.7	
